From publication PMC4552634, “A New Set of Chemical Starting Points with Plasmodium falciparum Transmission-Blocking Potential for Antimalarial Drug Discovery” (PLoS ONE, 2015)
About 3,200 (25%) of roughly 13,000 compounds showed an effect of 50% or more. Some of the results follow.

What follows are compounds tested on P. falciparum stage V gametocytes. Settings: 48 h, 5 µM; inhibitor.
Design: BacTiter-Glo ATP luminescence viability of purified stage V gametocytes in 384-well plates, per cent inhibition versus DMSO
For `CN(C)CCNC(=O)c1csc(Nc2ccc(Cl)c(Cl)c2)n1` [TCMDC-123722], the “% Inhibition” value was -60.24%. For `COc1ccc(CC(=O)NC2CCN(c3ccnc4cc(Cl)ccc34)C2)cc1` (stereo not shown) [TCMDC-133665], the “% Inhibition” value was -28.04%. For `CCOC(=O)C1CCN(CCCNC(=O)/C(=C/C=C/c2cc3cc(Cl)c(Cl)cc3[nH]2)OC)CC1` [TCMDC-139356], the “% Inhibition” value was -1.751%. In the case of `CC(C)(C)CC(C)(C)c1ccc(O)c(CNC2CCCCC2)c1` [TCMDC-137604], the “% Inhibition” value is reported as 41.75%. In the case of `O=C(Nc1ccc(-c2cncc(NCCCN3CCCC3)c2)cc1)c1ccccc1` [TCMDC-133799], the “% Inhibition” value is reported as 7.133%. `Clc1cccc(C=NNc2nc(Nc3ccccc3)nc(Nc3ccccc3)n2)c1` [TCMDC-125798] was tested, and the “% Inhibition” value was 24.55%. With `CCCCCCN1CCCN(Cc2ccc(C(=O)Nc3ccc(F)c(F)c3)cc2)CC1` [TCMDC-136392] the “% Inhibition” value was -27.76%. In the case of `Cc1ccc(-c2nnc(Nc3ccc(C(=O)N4CCCCC4)cc3)c3ccccc23)cc1S(=O)(=O)NCC1CCCO1` (stereo not drawn) [TCMDC-125618], the “% Inhibition” value is reported as 37.21%. With `COc1cc(C(=O)NCc2nn(CCN3CCC(N4CCCC4)CC3)cc2-c2ccc(Cl)c(Cl)c2)cc(OC)c1OC` [TCMDC-141966] the “% Inhibition” value was 24.89%. For `COc1ccc(C(=O)C2CCN(CCCCNC(=O)c3ccc(NC(=O)c4cc(Cl)cc(Cl)c4)cc3)CC2)cc1` [TCMDC-138228], the “% Inhibition” value was -14.09%. With `CCN(C)C(=O)n1ncc2c3c(N)nc(N)nc3ccc21` [TCMDC-137828] the “% Inhibition” value was 19.76%. In the case of `O=C(Nc1nc2cc(S(=O)(=O)NCc3ccc(Cl)c(Cl)c3)ccc2n1CCCn1ccnc1)c1ccc(Cl)cc1` [TCMDC-141625], the “% Inhibition” value is reported as -7.697%. With `CC1=C(C(=O)Nc2ccc(Cl)cc2)C(c2ccncc2)n2nc(C(F)(F)F)nc2N1` (stereo not shown) [TCMDC-124419] the “% Inhibition” value was -9.933%. With `FC(F)(F)c1cc(Nc2ncnc3ccc(Br)cc23)ccc1OCc1ccccc1` [TCMDC-131923] the “% Inhibition” value was 9.607%. With `COc1cc2nccc(Nc3ccc(OCc4ccc(NC(C)=O)cc4)cc3)c2cc1OC.Cl` [TCMDC-138198] the “% Inhibition” value was -13.16%. For `Cc1cc(N[C@@H](CC(C)C)C(=O)NCCOc2ccccc2)nc(NCCc2ccccc2)n1` [TCMDC-134871], the “% Inhibition” value was 94.75%. `CCN(CCCN1CCCCC1)c1cc(C)nc(Nc2cc(F)cc(F)c2)n1` [TCMDC-132450] was tested, and the “% Inhibition” value was 49.02%. `CCCc1cc(=O)[nH]c(-n2nc(C)cc2NC(=O)C(CC)c2ccccc2)n1` (stereo not drawn) [TCMDC-124941] was tested, and the “% Inhibition” value was 11.79%. For `O=C(Nc1cccc(C(F)(F)F)c1)NC1CCN(c2ccnc3cc(Cl)ccc23)CC1` [TCMDC-133567], the “% Inhibition” value was -12.77%. In the case of `O=C(/C=C/c1ccc(Cl)c(Cl)c1)NCCCCCCN1CCCN(C(=O)Nc2ccc(C(F)(F)F)cc2)CC1` [TCMDC-135937], the “% Inhibition” value is reported as -27.04%. With `CN1CCN(CCCN(Cc2ccc(-c3cccc(CNCc4ccc5c(c4)OCO5)c3)cc2)C(=O)NCCc2ccccc2)CC1` [TCMDC-140947] the “% Inhibition” value was 67.47%. For `Cc1cc(O)c2c3c1C(=O)C=C1C3c3c(c(O)cc(O)c3C(=O)C1(C)C)C2=O` (stereo not shown) [TCMDC-132049], the “% Inhibition” value was 13.87%. In the case of `Cc1cc(C(=O)OCC(=O)Nc2c(C)n(C)n(-c3ccccc3)c2=O)c(C)n1-c1ccc(F)cc1` [TCMDC-123794], the “% Inhibition” value is reported as -8.44%. In the case of `CN1CCCN(Cc2cccc(-c3ccc(NC(=O)c4cccc(Cl)c4)cc3)c2)CC1` [TCMDC-132664], the “% Inhibition” value is reported as 44.2%. For `CCCc1cc(=O)oc2cc(OC)c(C(=O)CC(C)C)c(OC)c12` [TCMDC-138262], the “% Inhibition” value was -48.84%. `Cc1ccc(-n2c(C)cc(C(=O)CN3C(=O)NC(Cc4ccccc4)C3=O)c2C)cc1` (stereo not shown) [TCMDC-123563] was tested, and the “% Inhibition” value was -21.41%. With `Cc1ccc(OCC2CCN(c3ncc(C(=O)NCCCN4CCCC4=O)cc3Cl)CC2)cc1` [TCMDC-134056] the “% Inhibition” value was 53.1%. For `Cc1cc(N2CCN(C)CC2)nc2ccc(NC(=O)c3cccc(N(C)C)c3)cc12` [TCMDC-124449], the “% Inhibition” value was 4.693%. In the case of `CC(C)(C)C(=O)Nc1ccc(C(=O)Nc2cccc(-c3nc4ccccc4[nH]3)c2)cc1` [TCMDC-123720], the “% Inhibition” value is reported as -0.3051%. For `Nc1ncc(-c2cccc(OCc3ccccc3)c2)cc1-c1nnc2ccc(Cl)nn12` [TCMDC-134853], the “% Inhibition” value was -7.115%. In the case of `CN(C)c1ccc(-c2csc(C(=O)NC3CCCCN(Cc4ccc(C(C)(C)C)cc4)C3)c2)cc1` (stereo not shown) [TCMDC-134470], the “% Inhibition” value is reported as 63.14%. `Cc1[nH]c(C)c(-c2ccc(CCc3ccc(C(F)(F)F)cc3)nc2)c(=O)c1Cl` [TCMDC-136051] was tested, and the “% Inhibition” value was 71.49%. In the case of `CCN(CC)Cc1ccc(OC)c(-c2cc3c(-c4ccc(C(=O)O)c(C(C)C)c4)ccnc3[nH]2)c1` [TCMDC-135051], the “% Inhibition” value is reported as 59.03%. `COCCNCc1cccc(-c2ccc(CNC3CCN(Cc4ccccc4)CC3)cc2)c1` [TCMDC-140489] was tested, and the “% Inhibition” value was 85.27%. With `CC(C)C1=C[C@H]2C[C@]3(C4OCCO4)[C@@H]4CC[C@@H](C)[C@H]4C[C@@]2(C(=O)OCC2COCO2)[C@]13C(=O)OC(c1ccccc1)c1ccccc1` (stereo partly shown) [TCMDC-131949] the “% Inhibition” value was -14.13%. With `CCCCN(C)CC#Cc1ccc2[nH]c(C)c(Cl)c(=O)c2c1` [TCMDC-136185] the “% Inhibition” value was 85.15%. In the case of `O=C(/C=C/c1ccc(Cl)c(Cl)c1)NCCCCCN1CCC(NC(=O)c2cccc(Cl)c2)CC1` [TCMDC-135868], the “% Inhibition” value is reported as 49.83%. In the case of `COc1cc2nc(N3CCC(CNC(=O)c4ccc(C(C)=O)cc4)CC3)nc(N)c2cc1OC.O=C(O)C(F)(F)F` [TCMDC-138210], the “% Inhibition” value is reported as 69.3%. In the case of `Cc1cc(N[C@@H](Cc2ccccc2)C(=O)NCCCOC(C)C)nc(NCCc2ccc(F)cc2)n1` [TCMDC-134866], the “% Inhibition” value is reported as 73.24%. For `CCc1sc(-c2ccc(C(C)(C)C)cc2)nc1C(=O)NCCCN1CCCC1=O` [TCMDC-133692], the “% Inhibition” value was 75.07%. For `Cc1ccccc1CNc1noc(-c2c(-c3ccccc3)noc2C)n1` [TCMDC-134201], the “% Inhibition” value was -15.74%. With `CCC(CC(C)C(=O)O)=C(c1ccccc1)c1ccccc1` (stereo not drawn) [TCMDC-131707] the “% Inhibition” value was -2.137%. In the case of `Oc1ccccc1CN1CCC(CCOC(c2ccccc2)c2ccc(Cl)cc2)CC1` (stereo not shown) [TCMDC-136039], the “% Inhibition” value is reported as 23.64%.
